For 6 compounds, composite z-score and z-score results are on record in PubChem BioAssay.

Activity calls are given as the source filed them.

A short description of test [1]: small molecules captured by biotinylated probe aFSTL3 – biochemical, small-molecule microarray, fluorescence 635/667, stem cell growth factor project, primary screen (AID 1064).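 Note: measures binding of the biotinylated anti-FSTL3 antibody to printed compounds.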 To be noted: higher = more signal.
Test [2] is described as follows: binders from COS7 lysate, DM2A8 probe, primary screen, torsin A project, cell lysate, small-molecule microarray, fluorescence 635/667 (AID 1065). To be noted: higher = more signal, COS7 lysate expressing mutant human TOR1A.
A short description of test [3]: small molecules captured by biotinylated probe aFGF2 – biochemical, small-molecule microarray, fluorescence 635/667, stem cell growth factor project, primary screen (AID 1067).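 Note: measures binding of biotinylated aFGF2 protein to printed compounds on slides; z-score merges feature fluorescence and signal-to-noise across triplicate slides.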 To be noted: higher = more signal.
The nature of test [4]: small molecules captured by biotinylated probe aFGF10 – biochemical, small-molecule microarray, fluorescence 635/667, stem cell growth factor project, primary screen (AID 1071).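 Note: score merges 667 nm spot intensity and signal to noise from triplicate slides.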 To be noted: higher = more signal.
Test [5] has as its target Neurogenic locus notch homolog protein 2 (Homo sapiens) (UniProt Q04721). Kind of test: small molecules binding Notch2 protein – biochemical, small-molecule microarray, 635 nm fluorescence, stem cell growth factors, primary screen (AID 1073). To be noted: higher = more signal.
The target of test [6] is Pro-neuregulin-1, membrane-bound isoform (Homo sapiens) (UniProt Q02297). Kind of test: small molecules binding neuregulin-1 protein – biochemical, small-molecule microarray, fluorescence 635/667, psychiatric disease protein project, primary screen (AID 1075).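 Note: score combines 667 nm spot fluorescence with signal to noise.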 To be noted: NRG1 binding, 635 nm fluorescence, higher = more signal.
Pro-neuregulin-1, membrane-bound isoform (Homo sapiens), sequence (Q02297 whole entry, looked up, the tested form may be a part, canonical isoform): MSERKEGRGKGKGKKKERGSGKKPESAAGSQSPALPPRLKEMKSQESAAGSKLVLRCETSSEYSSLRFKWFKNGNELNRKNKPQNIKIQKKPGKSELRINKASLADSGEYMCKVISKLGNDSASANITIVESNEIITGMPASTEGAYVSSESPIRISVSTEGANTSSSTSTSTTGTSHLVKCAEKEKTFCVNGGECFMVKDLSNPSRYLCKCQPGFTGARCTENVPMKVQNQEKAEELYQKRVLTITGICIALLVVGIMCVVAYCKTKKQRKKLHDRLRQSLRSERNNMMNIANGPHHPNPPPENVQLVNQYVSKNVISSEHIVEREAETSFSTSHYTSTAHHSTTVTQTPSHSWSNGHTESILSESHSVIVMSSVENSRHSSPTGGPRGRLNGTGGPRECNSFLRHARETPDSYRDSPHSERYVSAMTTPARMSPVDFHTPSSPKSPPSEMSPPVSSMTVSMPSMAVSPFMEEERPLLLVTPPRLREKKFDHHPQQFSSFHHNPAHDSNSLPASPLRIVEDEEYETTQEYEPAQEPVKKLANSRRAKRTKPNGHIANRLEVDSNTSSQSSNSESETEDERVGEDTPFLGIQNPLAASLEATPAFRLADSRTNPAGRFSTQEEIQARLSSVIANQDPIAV
Test [7] relates to Neuregulin-1 EGF-like domain. Kind of test: small molecules binding NRG1 EGF domain – biochemical, small-molecule microarray, 635 nm fluorescence, primary screen (AID 1081).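 Note: binding of the protein to compounds printed on small-molecule microarray slides.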 As to conditions: higher = more signal.
Test [8] is described as follows: FRG1 expression reporter modulators in myotubes – cell-based, C2C12 myotubes, firefly/Renilla luciferase, luminescence, FRG1 inhibition for FSHD, primary screen (AID 1084). To be noted: FRG1 promoter luciferase, higher = more signal, called active from +8 up or from −8 down.
Test [9] is described as follows: small molecules captured by biotinylated probe aFST – biochemical, small-molecule microarray, fluorescence 635/667, stem cell growth factor project, primary screen (AID 1086).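 Note: score merges 667 nm fluorescence with signal-to-noise of each printed compound spot.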 To be noted: higher = more signal.
Test [10] can be described thus: binders of probe aHhip on microarray, primary screen, stem cell growth factor project, biochemical, small-molecule microarray, fluorescence 635/667 (AID 1087).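 Note: score merges spot fluorescence at 667nm with spot signal to noise ratio.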 As to conditions: higher = more signal.
For test [11], the system named is PRMT1 (protein arginine N-methyltransferase 1). Kind of test: small molecules binding arginine methyltransferase PRMT1 – biochemical, small-molecule microarray, 635 nm fluorescence, primary screen (AID 1088).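 Note: binding of Prmt1 protein to compounds spotted on small-molecule microarray slides.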 To be noted: higher = more signal.
The nature of test [12]: growth effects on S. cerevisiae YJM789 – YJM789 clinical isolate, OD600, 24 h, basal, primary screen (AID 1089).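 Note: growth of clinical yeast isolate S. cerevisiae YJM 789 seeded 1000 cells per well; test concentration not given here.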 To be noted: higher = more signal, called active from +8 up or from −8 down.
Test [13] is described as follows: S. pombe growth modifiers, basal conditions – strain 972, OD600, 24 h, no modulator, primary screen (AID 1090).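 Note: basal condition with compound alone and no growth modifier present; test concentration not given here.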 As to conditions: S. pombe 972 growth, higher = more signal, called active from +8 up or from −8 down.
The nature of test [14]: budding yeast growth modifiers under rapamycin – strain BY4716, OD600, 96 h, primary screen (AID 1091). Note: test concentration not given here. As to conditions: S. cerevisiae BY4716 + rapamycin, higher = more signal, called active from +8 up or from −8 down.
For test [15], the target named is Torsin-1A-interacting protein 2 (Homo sapiens) (UniProt Q8NFQ8). Kind of test: small molecules binding lysate-expressed LULL1 – cell lysate, human LULL1 lysate, 635/667 nm fluorescence, primary screen (AID 1092).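 Note: score merges per-feature 667 nm fluorescence with signal-to-noise.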 To be noted: small-molecule microarray, hLULL1 lysate binding, 635 nm fluorescence; higher = more signal.
Torsin-1A-interacting protein 2 (Homo sapiens), sequence (Q8NFQ8 whole entry, looked up): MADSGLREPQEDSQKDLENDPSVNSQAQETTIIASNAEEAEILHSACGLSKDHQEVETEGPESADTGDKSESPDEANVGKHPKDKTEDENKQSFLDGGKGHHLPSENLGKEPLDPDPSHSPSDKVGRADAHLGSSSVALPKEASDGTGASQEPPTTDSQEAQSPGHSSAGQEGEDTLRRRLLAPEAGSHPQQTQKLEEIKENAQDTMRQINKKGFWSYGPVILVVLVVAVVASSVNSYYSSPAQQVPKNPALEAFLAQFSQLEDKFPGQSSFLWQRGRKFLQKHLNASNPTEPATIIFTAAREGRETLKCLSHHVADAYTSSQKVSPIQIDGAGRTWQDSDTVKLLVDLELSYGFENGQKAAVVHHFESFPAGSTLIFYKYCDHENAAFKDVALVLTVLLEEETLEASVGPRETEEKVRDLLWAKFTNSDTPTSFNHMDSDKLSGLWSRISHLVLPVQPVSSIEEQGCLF
The nature of test [16]: optical density change of DRC41 E. coli – strain DRC41, OD650, 24 h, E. coli filamentation project, primary screen (AID 1093).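 Note: MC1000 strain lacking acrAB efflux and sulA so SOS filamentation is blocked; test concentration not given here.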 To be noted: E. coli DRC41 growth, higher = more signal, called active from +8 up or from −8 down.
Test [17] in a line: probe aLefty2 binding to arrayed compounds – biochemical, biotinylated probe, 635/667 nm fluorescence, primary screen (AID 1094).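 Note: score merges spot fluorescence near 667 nm with spot signal-to-noise ratio.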 To be noted: small-molecule microarray, higher = more signal.
For test [18], the system named is Noggin (protein binding on small-molecule microarray). Kind of test: small molecules binding Noggin protein – biochemical, 635/667 nm fluorescence, primary screen (AID 1095).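 Note: score merges 667 nm feature fluorescence with signal to noise over triplicate slides.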 To be noted: 635 nm fluorescence, higher = more signal.
The target in test [19] is Neurogenic locus notch homolog protein 3 (Homo sapiens) (UniProt Q9UM47). Kind of test: small molecules binding NOTCH3 protein – biochemical, 635/667 nm fluorescence, primary screen (AID 1096). As to conditions: small-molecule microarray, 635 nm fluorescence, higher = more signal.
Test [20] can be described thus: probe aEGFR binding to arrayed compounds – biochemical, biotinylated probe, 635/667 nm fluorescence, primary screen (AID 1097).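 Note: probe is a biotinylated anti-EGFR antibody binding compounds printed on slides; score combines fluorescence near 667 nm and signal to noise of each spot.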 To be noted: small-molecule microarray, higher = more signal.

Neurogenic locus notch homolog protein 2 (Homo sapiens), sequence (Q04721 whole entry, looked up, canonical isoform): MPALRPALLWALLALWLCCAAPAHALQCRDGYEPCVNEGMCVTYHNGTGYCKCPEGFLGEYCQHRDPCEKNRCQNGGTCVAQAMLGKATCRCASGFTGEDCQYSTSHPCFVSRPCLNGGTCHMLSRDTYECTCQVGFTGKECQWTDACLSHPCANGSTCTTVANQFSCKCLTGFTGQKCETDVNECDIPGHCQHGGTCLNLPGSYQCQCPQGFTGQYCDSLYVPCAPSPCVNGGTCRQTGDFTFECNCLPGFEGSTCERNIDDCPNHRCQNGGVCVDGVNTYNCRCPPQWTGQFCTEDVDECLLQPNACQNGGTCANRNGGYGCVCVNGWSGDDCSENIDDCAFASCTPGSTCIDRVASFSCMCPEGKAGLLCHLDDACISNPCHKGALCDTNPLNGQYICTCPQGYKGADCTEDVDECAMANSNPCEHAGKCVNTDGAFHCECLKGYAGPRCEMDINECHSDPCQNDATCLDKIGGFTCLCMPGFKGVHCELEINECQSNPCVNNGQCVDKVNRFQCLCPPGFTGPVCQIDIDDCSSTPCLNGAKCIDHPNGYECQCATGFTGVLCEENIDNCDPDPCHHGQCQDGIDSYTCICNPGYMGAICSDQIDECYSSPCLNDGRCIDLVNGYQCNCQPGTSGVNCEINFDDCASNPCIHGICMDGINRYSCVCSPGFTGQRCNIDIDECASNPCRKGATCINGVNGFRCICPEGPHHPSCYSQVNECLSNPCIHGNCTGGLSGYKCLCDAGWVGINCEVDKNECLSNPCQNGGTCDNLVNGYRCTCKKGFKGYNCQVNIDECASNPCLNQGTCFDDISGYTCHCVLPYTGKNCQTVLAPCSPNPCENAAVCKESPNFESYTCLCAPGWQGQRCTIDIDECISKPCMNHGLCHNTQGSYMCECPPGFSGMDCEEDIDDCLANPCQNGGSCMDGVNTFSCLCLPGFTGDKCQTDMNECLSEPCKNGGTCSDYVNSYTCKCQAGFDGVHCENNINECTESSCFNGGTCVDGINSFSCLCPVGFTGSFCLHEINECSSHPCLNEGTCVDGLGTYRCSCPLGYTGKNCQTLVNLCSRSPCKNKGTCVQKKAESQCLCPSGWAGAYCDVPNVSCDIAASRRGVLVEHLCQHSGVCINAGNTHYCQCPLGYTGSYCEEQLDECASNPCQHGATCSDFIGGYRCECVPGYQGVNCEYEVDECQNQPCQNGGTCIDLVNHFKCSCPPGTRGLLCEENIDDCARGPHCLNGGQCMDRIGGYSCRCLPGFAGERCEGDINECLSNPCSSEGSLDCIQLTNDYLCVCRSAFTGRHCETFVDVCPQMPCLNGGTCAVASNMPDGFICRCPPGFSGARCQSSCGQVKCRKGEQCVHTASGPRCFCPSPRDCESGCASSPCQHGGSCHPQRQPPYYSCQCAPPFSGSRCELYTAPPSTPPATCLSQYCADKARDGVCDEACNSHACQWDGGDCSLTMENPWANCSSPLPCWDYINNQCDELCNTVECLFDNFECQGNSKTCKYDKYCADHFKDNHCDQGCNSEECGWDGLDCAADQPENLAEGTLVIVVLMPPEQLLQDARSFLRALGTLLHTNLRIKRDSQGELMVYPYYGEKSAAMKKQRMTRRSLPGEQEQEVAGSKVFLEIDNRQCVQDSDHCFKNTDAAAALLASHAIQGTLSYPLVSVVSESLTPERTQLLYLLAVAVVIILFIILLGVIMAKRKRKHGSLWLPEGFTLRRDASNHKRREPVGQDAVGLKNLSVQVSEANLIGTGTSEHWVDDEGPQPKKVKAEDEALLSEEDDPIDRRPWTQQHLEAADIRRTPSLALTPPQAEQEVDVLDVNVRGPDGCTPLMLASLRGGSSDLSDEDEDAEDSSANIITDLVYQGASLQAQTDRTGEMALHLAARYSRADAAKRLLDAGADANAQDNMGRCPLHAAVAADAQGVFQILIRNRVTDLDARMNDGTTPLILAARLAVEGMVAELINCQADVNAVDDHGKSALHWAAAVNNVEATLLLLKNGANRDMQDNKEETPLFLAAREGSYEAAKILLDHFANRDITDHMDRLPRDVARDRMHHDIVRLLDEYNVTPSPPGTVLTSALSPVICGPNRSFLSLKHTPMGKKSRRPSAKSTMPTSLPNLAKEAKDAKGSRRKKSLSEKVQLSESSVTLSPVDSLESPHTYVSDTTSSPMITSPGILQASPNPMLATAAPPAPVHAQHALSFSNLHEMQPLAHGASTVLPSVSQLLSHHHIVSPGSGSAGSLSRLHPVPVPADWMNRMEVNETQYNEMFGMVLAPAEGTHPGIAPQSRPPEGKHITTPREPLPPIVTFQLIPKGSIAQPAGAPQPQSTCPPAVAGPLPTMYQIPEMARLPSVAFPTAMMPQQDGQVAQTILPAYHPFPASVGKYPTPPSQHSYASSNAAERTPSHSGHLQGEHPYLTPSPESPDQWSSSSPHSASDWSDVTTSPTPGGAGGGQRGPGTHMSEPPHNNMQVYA

For `C=C(CCCC)/C(=C/C[C@@H](OC(=O)c1ccncc1)c1ccccc1OCCO)c1cnc2ccccc2c1`, the composite z-score in [1] was -0.5; in test [2], 0.517; in test [3], 0.165; in [4], 1.17; in test [5] it was 1.33; in [6], 0.611. Further, the composite z-score was 1.04 in test [7]; 0.574 in [9]; 0.469 in test [10]; 1.55 in [11]; 1.26 in test [15]; -0.127 in [17]. In addition, the composite z-score in test [18] is 1.9; in [19] it was 1.05; in [20], -0.0028. The z-score in test [8] is -1.53 (inactive); in [12], -0.868 (inactive); in test [13], -1.2 (inactive); in [14], 1.65 (inactive); in test [16], 0.514 (inactive).
In the case of `CCOC(=O)C1=CC[C@@H](c2cccc(Cl)c2)N(S(=O)(=O)c2ccc(C)cc2)C1`, the composite z-score in test [1] amounted to 0.432; in test [2] it was 0.627; in [3], 0.067; in test [4] it was 0.336; in [5] it was 0.0142; in [6], 1.31. In addition, the composite z-score in test [7] is 1.2; in [9], 0.329; in test [10], -0.0994; in [11] it was 0.335; in test [15] it was 2.54; in [17], 0.0771. Besides, the composite z-score in test [18] is 0.0745; in test [19], 0.126; in [20] it was -0.0803. For the same compound, the z-score in [8] is -2.76 (inactive); in [12], -1.89 (inactive); in test [13] it was -0.0856 (inactive); in [14], 0.311 (inactive); in [16], -0.363 (inactive).
Regarding `O=C1C2C=CC(C(O)c3ccccc3)N(Nc3ccccc3F)C2C(=O)N1c1ccccc1` (stereo not given), the composite z-score in test [1] is -0.283; in test [2] it was 0.932; in test [3], 0.0248; in test [4], 0.373; in test [5], 0.99; in [6] it was 0.801. For the same compound, the composite z-score is 0.834 in test [7]; 0.444 in test [9]; -0.191 in [10]; 0.101 in test [11]; 2.61 in test [15]; -0.0381 in test [17]. For the same compound, the composite z-score in test [18] was -0.0199; in test [19] it was 0.023; in test [20], -0.067. The z-score in test [8] is -2.14 (inactive); in test [12], 0.181 (inactive); in [13] it was 0.815 (inactive); in test [14], 0.285 (inactive); in [16], -0.106 (inactive).
With `O=C(CS)NCCCCCCNC(=O)[C@H]1C[C@H]2C(=O)N[C@@H](Cc3ccccc3)C(=O)N2[C@H]1c1ccc(O)cc1`, the composite z-score in [1] is -0.361; in test [2], 0.375; in test [3], -0.132; in [4], 0.836; in [5], 0.51; in test [6] it was 1.34. Further, the composite z-score in test [7] was 1.36; in test [9], -0.571; in [10] it was -0.928; in [11], 1.53; in test [15], 1.91; in test [17] it was -0.316. The composite z-score is 0.405 in [18], 0.635 in [19] and -0.105 in [20]. Besides, the z-score is 0.234 (inactive) in [8]; 0.407 (inactive) in test [12]; 1.1 (inactive) in [13]; 1.12 (inactive) in test [14]; -0.0352 (inactive) in test [16].
As for `O=C(NCc1ccccc1)[C@@H]1c2ccccc2C(=O)N(Cc2ccccc2C(F)(F)F)[C@H]1c1ccc(CO)cc1`, the composite z-score is -0.234 in test [1]; 0.55 in test [2]; -0.0451 in test [3]; -0.0459 in [4]; -0.927 in test [5]; 0.48 in test [6]. Besides, the composite z-score was 1.25 in test [7]; -0.428 in [9]; -0.293 in test [10]; 1.45 in test [11]; 1.83 in test [15]; -0.179 in test [17]. For the same compound, the composite z-score in [18] is -0.483; in test [19], -0.0406; in test [20], -0.212. The z-score was -3.23 (inactive) in test [8]; 0.397 (inactive) in test [12]; 0.234 (inactive) in [13]; -0.0066 (inactive) in test [14]; 0.479 (inactive) in test [16].
Turning to `COc1ccc(-c2nc(-c3ccccc3)c3c(c2C)CO[Si]3(C(C)C)C(C)C)cn1`, the composite z-score is -0.367 in test [1]; 0.0662 in [2]; -0.087 in [3]; 0.296 in [4]; 0.296 in test [5]; -0.199 in test [6]. Further, the composite z-score in [7] was -0.196; in test [9] it was -0.0377; in test [10] it was 0.176; in test [11], 0.569; in test [15], 0.498; in test [17], -0.162. Further, the composite z-score was 1.09 in [18], 0.0188 in test [19] and 0.0361 in test [20]. Further, the z-score in [8] is 0.702 (inactive); in test [12], -0.195 (inactive); in test [13] it was -0.391 (inactive); in [14], -0.0892 (inactive); in [16] it was -1.5 (inactive).
